Screening data as filed in PubChem BioAssay.
Shown are actives, neighbours in structure and some others; about 2.1% of the full set was active somewhere.
PD-1 reversal: reversal of PD-1 mediated T-cell inhibition; primary human CD4 T cells, PD-L1 beads, CellTiter-Glo 96 h; activation, % (no concentration beside the values); 29,000 tested, under 10 active; AID 2316; call rule not given here;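 also: 0% = median vehicle wells and 100% = positive control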
U2OS ROS induce: raises reactive oxygen species in U2OS cancer cells | AID 624156 | actives 2% (n = 46,000) | ROS induction (% of piperlongumine), % at 10 µM | U2OS ROS induction, H2DCF-DA fluorescence; in the data active = ROS induction above about 79%, passing the limit was not always enough;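 also: 0% = DMSO vehicle median and 100% = reference compound median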
YB-1 expression: YB-1 expression inhibition; U2OS, qRT-PCR YB-1 vs CDIP delta delta Cp, 16 h; stronger effect = higher value; zero = DMSO, each unit about twofold; AID 434959; delta delta Cp (YB-1 minus CDIP) (no concentration beside the values); actives 0.37% (n = 30,000);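 active = delta delta Cp rounded down to an integer at or above 3, about 3 SD of DMSO wells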;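 also: higher means less YB-1 transcript or more CDIP transcript relative to DMSO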
* hit, by the source's call; . = no result shown.

SMILES	PD-1 reversal	U2OS ROS induce	YB-1 expression
Cc1ccc(-c2nc3c(cnn3-c3ccccc3)c(=O)n2-c2cccc(C)c2)cc1	.	187*	.
COc1ccc(NC(=O)CN(c2ccccc2Br)S(C)(=O)=O)cc1OC	2	-3	.
[N-]=[N+]=NCc1ccccc1C[C@]1(C(=O)N2CCCCC2)N=C(c2ccc(OCCCO)cc2)O[C@H]1c1ccccc1	.	155*	-0.063
O=C(NCc1cccnc1)c1cnn2c(C(F)(F)F)cc(-c3ccccc3)nc12	-7	.	.
CC(=O)NC1=NC(=O)/C(=C/c2cccc(Oc3ccccc3)c2)S1	.	21	.
C[C@@H]1CN([C@@H](C)CO)C(=O)c2cc(NC(=O)C3CCCCC3)ccc2O[C@H]1CN(C)C(=O)NC1CCCCC1	1	-1	0.0099
COCCOC(=O)N1C(=O)[C@@]2(c3cc(C#Cc4ccc(OC)cc4)ccc31)[C@H](c1ccccc1OCCO)N1[C@H](c3ccccc3)[C@H](c3ccccc3)OC(=O)[C@H]1[C@@H]2C(N)=O	.	74	0.27
O=C(OC[C@H]1O[C@@H](Oc2ccc(O)cc2COC(=O)C2(O)C=CCCC2=O)[C@H](O)[C@@H](O)[C@@H]1O)c1ccccc1 (some centres undefined)	.	4	0.76
Cc1ccc(S(=O)(=O)c2cn(Cc3cccc(Cl)c3)c3cc4c(cc3c2=O)OCO4)cc1	.	98*	.
C[C@H]1CN([C@@H](C)CO)C(=O)c2cc(NC(=O)Cc3cn(C)c4ccccc34)ccc2O[C@@H]1CN(C)Cc1ccc(-c2ccccc2)cc1	-2	153*	0.27
COC(=O)Cn1c(C(=O)OC)ccc1-c1ccco1	.	-3	.
C[C@@H]1CN([C@@H](C)CO)C(=O)c2cccc(NS(=O)(=O)c3ccc(F)cc3)c2O[C@H]1CN(C)Cc1ccc(Oc2ccccc2)cc1	.	31	0.61
C[C@@H]1CN([C@@H](C)CO)C(=O)c2cc(NC(=O)C3CCCCC3)ccc2O[C@@H]1CN(C)Cc1ccc(Oc2ccccc2)cc1	0	10	-0.68
O=C(CSc1nc2ccccc2c(=O)[nH]1)Nc1ccc2c(c1)OCCO2	-1	7	.
C[C@@H]1CCCCO[C@H](CN(C)C(=O)c2ccncc2)[C@@H](C)CN([C@H](C)CO)C(=O)c2cc(NS(=O)(=O)c3ccc(F)cc3)ccc2O1	0	-2	0.24
COCCn1c(C)cc(C=C2C(=O)N(C)C(=S)N(C)C2=O)c1C	1	26	-0.19
O=C(N1CCCCC1)[C@]1(CCS(=O)(=O)c2ccccc2)N=C(c2ccc(OCCCO)cc2)O[C@@H]1c1ccccc1	.	88*	-0.16
O=C(N/N=C/c1ccc(F)cc1)c1ccccn1	.	-4	0.21
C[C@@H]1CN([C@@H](C)CO)C(=O)Cc2cc(NC(=O)Cc3cn(C)c4ccccc34)ccc2O[C@@H]1CN(C)Cc1ccc(Oc2ccccc2)cc1	-5	122*	-0.059
C[C@H]1CN([C@@H](C)CO)C(=O)c2cc(NC(=O)C3CCCCC3)ccc2O[C@@H]1CN(C)Cc1ccc(Oc2ccccc2)cc1	-5	89*	0.13
CC(C)CCNC(=O)c1cnn2c(C(F)(F)F)cc(-c3ccco3)nc12	.	119*	.
Cc1nnc(Sc2ccc(/C=N/NC(=O)c3cccc(C(=O)NO)c3)o2)n1C	.	1	-0.17
CN(C)CCCN1C(=O)C(=O)C(C(=O)c2ccco2)C1c1ccc([N+](=O)[O-])cc1 (centres undefined)	3	-15	.
CC(=O)N1CCN(CC(O)COc2ccc(C)cc2)CC1 (centres undefined)	.	-6	.
CCNC(=S)Nc1sc2c(c1C#N)CCC(C)C2 (centres undefined)	0	167*	-0.14
CN1C(=O)C(C)(C)c2cc(S(=O)(=O)N3CCCC3)ccc21	.	22	.
